Source: PubChem BioAssay AID651724 (National Center for Advancing Translational Sciences (NCATS), 2012)
The whole screen tested about 340,000 compounds, of which about 1,700 (0.5%) were called active. Roughly 2% stayed inconclusive and do not appear here. Rule as the data show it: active = activity change below about -65%; inconclusive = mostly about -30% to -63%; inactive = weaker than that. The full list was thinned out, with actives kept by preference.

System: CtBP / adenovirus E1A interaction (AlphaScreen)
Experiment: qHTS Assay for Inhibitors of the CtBP/E1A Interaction
Details: AlphaScreen GST-E1A/His-CtBP binding, 1536-well; hits give low values
Summary of the method: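 AlphaScreen with 125 nM GST-E1A and 125 nM His-CtBP (5X stocks) in Tris pH 8.0, 300 mM NaCl, BSA, Tween 20, TCEP. Compounds preincubated 2 h at 37 deg C, then glutathione donor/nickel acceptor beads added for 1 h at 37 deg C in dark.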
% is scaled to controls: 0 for no effect and ±100 for the full control effect.

Activity change, active:
Cc1cccc(-n2cnc(C(=O)NNC(=S)Nc3ccccc3)c2)n1 -91.7%
O=C(OCC(=O)N1CCCCCC1)c1cnc(Cl)c(Cl)c1 -78.7%
C/C(=N\Nc1ccc(Cl)nn1)c1ccccc1O -87.6%
CC(=NNC(=S)N1CCCCCC1)c1ccccn1 -89.7%
Cc1c2cnn(CC(=O)NCc3ccccn3)c(=O)c2c(C)n1Cc1ccc(Cl)cc1 -67.4%
Oc1c(C(c2ccccn2)N2CCOCC2)ccc2cccnc12 (stereo unspecified) -81.3%
CCOC(=O)c1nc(Nc2ccc(C(=O)OC)cc2)c2ccccc2n1 -86.6%
Cc1ccc(S(=O)(=O)n2oc(=O)c(C3CCCCC3)c2N)cc1 -69.5%
O=C(CSc1nc2ccccc2o1)N/N=C/c1ccccc1C(=O)O -92.7%
Cc1ccc(C(=O)Nc2ccc3c(c2)OCO3)cc1S(=O)(=O)N1CCCCC1 -66.6%
CCOc1cccc(/C=N/N2C(=O)CSC2=S)c1O -92.9%
COc1c(O)ccc2c1CN1CCc3cc4c(cc3C1C2)OCO4 (stereo unspecified) -66.6%
CC(NC(=O)c1ccco1)C(=O)Nc1nc(-c2ccccn2)cs1 (stereo unspecified) -88.4%

Activity change, inactive:
COc1ccc(CC(N)c2csc(NC(=O)Nc3ccc(C(C)C)cc3)n2)cc1 (stereo unspecified) -13.2%
CC(=O)Nc1cc(-c2ccc(N3CCN(C)CC3)cc2)cn2c(-c3ccc(F)cc3)cnc12 -22%
CCCCCCCCN1C(=O)[C@H](CC(=O)NCc2cccc3ccccc23)C[C@@]2(C(=O)OC)CCCCC=C12 -7.91%
CC(=O)Nc1cc(-c2ccccc2F)cn2c(-c3cccc(C(F)(F)F)c3)cnc12 -8.33%
O=C(Nc1ccc2c(c1)OCCO2)C(C1CC1)N1CCC(Cc2ccccc2)CC1 (stereo unspecified) -10.3%
OCc1ccc(OCCCOc2cccc3cccnc23)cc1 -7.66%
CSc1ccc(CN2CCC2(C)C(=O)NCc2ccccc2Br)cc1 (stereo unspecified) -8.98%
CCCS(=O)(=O)NC(=O)C1(C)CCCN(C(=O)c2ccnc(Cl)c2)C1 (stereo unspecified) -15.6%
CC1CCN(C(=O)CSc2nnc(-c3ccco3)n2N)CC1 1.76%
O=C(NC1CCCCC1)C(c1cc2ccccc2o1)n1c(=O)c(-c2ccco2)nc2ccccc21 (stereo unspecified) 6.62%
COC(=O)[C@@]12C[C@@H](CC(=O)NCc3cccc(C(F)(F)F)c3)C(=O)N(Cc3ccco3)C1=CCC(C)(C)C2 -3.58%
COc1ccc2ccccc2c1/C=N/NC(=O)c1cc(C)[nH]n1 -8.94%
CC(C)(C)C(=O)CSc1nc2ccccc2o1 11.1%
CCOc1ccc(-n2c(O)c(/C=N/Nc3nc(C)cc(C)n3)c3ccccc3c2=O)cc1 -6.77%
Fc1cccc(Cc2c(-c3ccc(Cl)cc3)nc3ccc(Cl)cn23)c1 0%
O=C(NCc1cccnc1)c1cc(C2CCCN(C(=O)CCCc3ccccc3)C2)on1 (stereo unspecified) 0.406%
COc1cccc(/C=N/Nc2ccc(S(=O)(=O)Nc3ccccc3C(=O)O)cc2[N+](=O)[O-])c1O -15.4%
CCOC(=O)N1CCN(C(=O)C(C)NC(=O)c2ccco2)CC1 (stereo unspecified) -2.35%
CCOC(=O)c1ccc(Nc2cc3ccccc3c(=O)[nH]2)cc1 2.43%
COCCCNC(=O)c1cccc2c(-c3ccc(O)c(OC)c3)coc12 -18.4%
COc1ccc(C(=O)Nc2c(N)nc(SCC(=O)Nc3ccc(C(C)=O)cc3)[nH]c2=O)cc1 -2.12%
COc1ccc(CCNS(=O)(=O)c2cccc3cccnc23)cc1OC -9.76%
COc1ccc(CCCNC(=O)C2Cc3c(-c4cccc(C(N)=O)c4)ccnc3O2)cc1 (stereo unspecified) -0.248%
Cc1cc(NC(=O)CSc2ncc(C(F)(F)F)cc2Cl)no1 -2.36%
CN(C)C(CNC(=O)c1cc(Br)c(Br)s1)c1ccco1 (stereo unspecified) 0.728%
O=Nc1c(O)cc(O)c2ccccc12 -6.15%
O=C(COC(=O)c1ccccn1)NNC(=O)c1ccc(Br)cc1 -15.7%
COC(=O)[C@]12CCCCC=C1N(CCC1=CCCCC1)C(=O)[C@H](CC(=O)N1CCSCC1)C2 -7.56%
O=C(COc1ccc(Cl)cc1Cl)N/N=C/c1ccccn1 -13%
COc1cc(NC(=O)c2cc(-c3ccc(F)cc3OC(C)C)n[nH]2)cc(OC)c1OC -4.63%
CCCCCNC(=O)C(c1ccc(OC)cc1)n1c(=O)c(-c2ccccc2)nc2ccccc21 (stereo unspecified) 0%
CC(C)(C)Cc1c(C2CCCCC2)nc2ccc(Br)cn12 10.7%
CC1CCN(S(=O)(=O)c2nnc(NC(=O)COc3ccccc3F)s2)CC1 1.46%
Clc1cccc(Cc2c(-c3cccc(Cl)c3)nc3ccc(Cl)cn23)c1 0.333%
COc1ccc(C(C)(C)C)cc1NC(=O)CN(C)C1=NS(=O)(=O)c2ccccc21 2.94%
COCCNC(=O)CSc1nc(N)c(NC(=O)c2ccco2)c(=O)[nH]1 12.4%
COc1cccc(-c2cnc3c(NC(C)=O)cc(-c4cc(F)ccc4OC)cn23)c1 -20.8%
CCCCCCN1CCN(C2CN(Cc3cn(CCCCCC)nn3)S(=O)(=O)C2)CC1 (stereo unspecified) 0.678%
C/C(=N\NC(=O)c1ccoc1C)c1ccccc1O -25.9%
Cc1ccc(NC(=O)c2nc[nH]c2C(=O)N[C@@H](CCCCNC(=O)OC(C)(C)C)C(=O)OC(C)(C)C)cc1 -1.82%
COc1ccc(-c2ccc(CN3C(CC(C)C)C(=O)N(Cc4cn(CC5CCCCC5)nn4)CCS3(=O)=O)cc2)cc1 (stereo unspecified) -0.831%
COc1ccc(Cl)cc1-c1cc(C(=O)Nc2cc(OC)c(OC)c(OC)c2)[nH]n1 4%
CCOc1cc2ccccc2cc1C(=O)Nc1ccccn1 -7.02%
COc1ccccc1-c1cc2nc(NCc3cccc(Cl)c3)ccn2n1 3.38%
O=C(CC(CC(=O)c1ccccc1)c1ccco1)c1ccccc1 4.89%
Cc1c(NC(=O)COC(=O)/C=C/c2cccc(F)c2)c(=O)n(-c2ccccc2)n1C 0.516%
Cc1nc2c(OCc3ccc(Cl)cc3)cccn2c1N(C)Cc1cccs1 -7.51%
Cc1nnc(N/N=C/C2CC=CCC2)[nH]c1=O (stereo unspecified) -19.9%
